# Assay outcomes as filed in PubChem BioAssay.
# Most compounds without a hit are left out; they make up all but 6.8% or so of the library.
# C diff HTS: C. difficile growth inhibitors, primary screen, HTS | Clostridium difficile clinical isolate growth, OD600, 24 h; hits give low values | growth activity, negative = inhibition, % at 16 µg/mL (by protocol) | hit rate 0.25% among 86,000 | AID 1259249, 2017;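 active = mean growth activity at or below -80% and every replicate also at or below -80%; inconclusive = mean at or below -80% but some replicate above -80%; inactive = mean growth activity above -80%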;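 note: 0% = DMSO wells and -100% = levofloxacin 16 µg/mL wells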
# T cruzi growth-1: T. cruzi intracellular proliferation inhibitors, primary screen, cell-based, beta-gal Tulahuen parasites, NIH3T3 host, luminescence; inhibition, % at 8.34 µM; AID 624255, 2012; hit rate 5.9% among 77,000; T. cruzi beta-gal in NIH3T3, GalScreen luminescence, 90 h;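 active = mean inhibition above about 93%, with at least 55% of replicates each passing it, limit read from the data, passing the limit was not always enough; inconclusive = only one of those two conditions holds; inactive = neither condition holds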
# Pf Dd2 growth: P. falciparum Dd2 growth inhibitors, primary screen, SYBR Green fluorescence, single dose replicates. 72 h; hits give low values. AID 1159554, 2015. activity change, % at 10 µM. hit rate 2.3% among 94,000; in the data active = activity change below about -80%; inconclusive = no clear call, values can overlap the other calls
# T cruzi growth-2: T. cruzi intracellular proliferation inhibitors, confirmation, cell-based, NIH3T3 host, beta-gal parasite, luminescence, cherry-pick; shares compounds with T cruzi growth-1; inhibition, % at 8.35 µM; AID 651739, 2012; T. cruzi beta-gal in NIH3T3, GalScreen luminescence, 90 h; hit rate 72% among 5,600;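 active = mean replicate inhibition above about 95% and at least 55% of replicates individually reaching it, limit read from the data; inconclusive = only one of the two criteria is met; inactive = neither criterion is met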
# T cruzi growth-3: inhibitors of intracellular T. cruzi replication, confirmation, NIH3T3 host cells, beta-gal parasites, cherry-pick, set 2. shares compounds with T cruzi growth-1. inhibition, % at 2.09 µM. T. cruzi beta-gal in NIH3T3, GalScreen luminescence, 90 h. hit rate 21% among 5,600. AID 651740, 2012;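 active = mean inhibition above about 95%, with at least 55% of replicates also reaching it, limit read from the data; inconclusive = meets just one of the two conditions; inactive = meets neither condition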;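 note: plate controls were neutral control median for no effect and positive control median for full effect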
# NIH3T3 tox: cytotoxicity in mouse NIH/3T3 fibroblasts, confirmation, cytotoxicity control for T. cruzi proliferation inhibitor project, cell-based, cherry-pick, single point; hit rate 14% among 5,600; cytotoxicity (signal decrease), % at 8.35 µM; shares compounds with T cruzi growth-1; AID 651742, 2012; NIH/3T3 viability, CellTiter-Glo ATP luminescence, 90 h;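 active = mean signal decrease across replicates above about 35% based on untreated-well scatter, with enough replicates individually passing, limit read from the data; inconclusive = no rule stated though some were filed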;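 note: 0% = median of neutral control wells and 100% = median of positive control wells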
# 3T3 cytotox 2: NIH/3T3 fibroblast cytotoxicity, confirmation, cytotoxicity control, cell-based, cherry-pick, single point, set 2 | shares compounds with T cruzi growth-1 | NIH/3T3 viability, CellTiter-Glo ATP luminescence, 90 h | inhibition, % at 24.9 µM | hit rate 56% among 5,600;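 active = mean loss of cell viability signal at or above a set limit, and enough replicates individually reaching it; inconclusive = meets only the mean limit or only the replicate share; inactive = meets neither condition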;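 note: 0% = median of neutral control wells and 100% = median of positive control wells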
# Starred values were filed as active, the others as inactive; ? = inconclusive; / = no result shown.
SMILES,C diff HTS,T cruzi growth-1,Pf Dd2 growth,T cruzi growth-2,T cruzi growth-3,NIH3T3 tox,3T3 cytotox 2
N#C[C@@H]1[C@H](c2ccc(-c3ccccc3)cc2)[C@@H](CO)N1C(=O)Cc1ccccc1,10,101*,-19,108*,51,21,53*
CC(C)CC#Cc1ccc2c(c1)O[C@@H](CN(C)C(=O)Cc1ccccc1)[C@@H](C)CN([C@H](C)CO)S2(=O)=O,-1,127*,-48,98*,112*,30,103*
COc1ccccc1NC(=O)N1CCCCN2[C@@H](CO)[C@@H](c3ccc(-c4ccccc4)cc3)[C@@H]2C1,48,?,-70,104*,87,61*,104*
C[C@@H]1CN([C@@H](C)CO)C(=O)c2c(c3ccccc3n2C)-c2ccccc2CO[C@H]1CN(C)S(=O)(=O)c1ccccc1,/,78,-72,/,/,/,/
CC(C)NC(=O)Nc1ccc2c(c1)C(=O)N([C@@H](C)CO)C[C@@H](C)[C@H](CN(C)Cc1ccc(C(F)(F)F)cc1)O2,-3,/,0,/,/,/,/
O=C(c1ccccc1)N1CC[C@H]2[C@H](CO)Nc3ccc(C#Cc4ccccc4F)cc3[C@H]21,18,/,-45,/,/,/,/
COc1ccc2c3c([nH]c2c1)[C@@H](CO)N(C(=O)Nc1ccc(F)cc1)CC31CN(S(=O)(=O)c2ccc(C)cc2)C1,-7,/,-60,/,/,/,/
COc1ccc(S(=O)(=O)N2CC[C@H]3[C@@H](CO)N(C)c4ccc(-c5ccccc5F)cc4[C@H]32)cc1,-11,114*,-48,112*,86,17,25
O=C(Nc1ccccc1F)N1CCCCN2[C@H](C1)[C@H](c1ccc(-c3cccnc3)cc1)[C@@H]2CO,-13,104*,20,?,-7,-11,-12
Cc1ccc(S(=O)(=O)N(C)C[C@H]2OCCCC[C@@H](C)Oc3ccc(NC(=O)C4CCCCC4)cc3C(=O)N([C@H](C)CO)C[C@@H]2C)cc1,-1,0,-55,/,/,/,/
O=C([C@@H]1[C@@H](CO)[C@@H]2Cn3c(ccc(-c4ccncc4)c3=O)[C@H]1N2Cc1ccccc1)N1CCOCC1,-3,1,14,/,/,/,/
Cc1noc(C)c1NC(=O)N(C)C[C@@H]1Oc2ccc(NS(C)(=O)=O)cc2CC(=O)N([C@@H](C)CO)C[C@H]1C,9,23,13,/,/,/,/
COc1ccc(C#Cc2ccc([C@@H]3[C@H]4CN(C(=O)Nc5ccccc5F)CC(=O)N4[C@H]3CO)cc2)cc1,-2,/,-25,/,/,/,/
COc1cc2c(cc1OC)[C@@]13ON=C(c4ccc(OCCO)cc4)[C@@H]1CCN3CC2,5,/,/,/,/,/,/
CN(C)C(=O)c1cccc(-c2ccc3c(c2)[C@@H]2[C@@H](CCN2C(=O)C2CC2)[C@@H](CO)N3)c1,-4,106*,-27,99*,77,-4,-1
C/C=C/c1ccc([C@@H]2[C@@H](CO)N(C(=O)c3cnccn3)C23CN(C(C)=O)C3)cc1,-5,/,3,/,/,/,/
CC(C)C#Cc1ccc2c(c1)O[C@@H](CN(C)Cc1ccccn1)[C@H](C)CN([C@@H](C)CO)S2(=O)=O,27,?,-66,108*,51,55*,95*
COc1cccc(S(=O)(=O)N2CC[C@@H]3[C@H](CO)Nc4ccc(C#Cc5cccnc5)cc4[C@@H]32)c1,-8,110*,-8,108*,71,29,22
C[C@H](CO)N1C[C@H](C)[C@H](CN(C)Cc2ccc(C(F)(F)F)cc2)Oc2ccc(NS(=O)(=O)c3cccs3)cc2C1=O,8,14,17,/,/,/,/
Cc1ccccc1S(=O)(=O)N1C[C@@H](O)COC[C@@H]2O[C@H](CC(=O)N3CCN(C)CC3)CC[C@H]21,-4,?,/,-27,-15,-5,2
CO[C@H]1CN(C)C(=O)c2ccc(NS(=O)(=O)c3ccccc3)cc2OC[C@@H](C)N(C)C[C@H]1C,-3,29,26,/,/,/,/
C[C@@H]1CCCCO[C@H](CN(C)S(=O)(=O)c2cccs2)[C@H](C)CN([C@@H](C)CO)C(=O)c2cc(NC(=O)Nc3ccc(F)cc3)ccc2O1,-3,59,-53,/,/,/,/
C[C@@H]1CCCCO[C@H](CN(C)Cc2ccc(Cl)c(Cl)c2)[C@@H](C)CN([C@@H](C)CO)C(=O)c2cc(NC(=O)CCC(F)(F)F)ccc2O1,3,98*,-95*,?,114*,-15,106*
N#Cc1ccc(-c2ccc3c(c2)[C@@H]2[C@@H](CCN2C(=O)C2CC2)[C@H](CO)N3)cc1,-13,97*,15,106*,83,-2,15
C[C@@H]1CN([C@H](C)CO)C(=O)c2c(c3ccccc3n2C)-c2ccccc2CO[C@H]1CN(C)C(=O)Nc1ccc2c(c1)OCO2,-3,73,-69,/,/,/,/
SMILES,C diff HTS,T cruzi growth-1,Pf Dd2 growth,T cruzi growth-2,T cruzi growth-3,NIH3T3 tox,3T3 cytotox 2
CO[C@H]1CN(C)C(=O)c2cc(NS(C)(=O)=O)ccc2OC[C@H](C)N(C(=O)c2ccc3c(c2)OCO3)C[C@H]1C,/,/,-13,/,/,/,/
C[C@@H]1CN([C@H](C)CO)C(=O)c2cc(NS(=O)(=O)c3ccc(Cl)cc3)ccc2O[C@@H](C)CCCCO[C@H]1CN(C)C(=O)C1CCCCC1,2,?,-30,96*,61,19,100*
C[C@@H]1CCCCO[C@H](CN(C)Cc2ccccc2)[C@H](C)CN([C@@H](C)CO)C(=O)c2cc(N(C)C)ccc2O1,-1,-46,/,/,/,/,/
COc1ccc(NC(=O)N(C)C[C@@H]2Oc3ccc(NC(=O)NC4CCCCC4)cc3C(=O)N([C@@H](C)CO)C[C@H]2C)cc1,-9,3,13,/,/,/,/
C[C@H]1CN([C@@H](C)CO)C(=O)Cc2cc(NS(=O)(=O)c3ccc(F)cc3)ccc2O[C@@H]1CN(C)Cc1ccc(C(=O)O)cc1,-2,-3,-12,/,/,/,/
C[C@@H]1CCCCO[C@H](CN(C)C(=O)CCCN(C)C)[C@@H](C)CN([C@H](C)CO)C(=O)c2cc(NS(=O)(=O)c3ccc(F)cc3)ccc2O1,0,/,56,/,/,/,/
CCC(=O)N(C)C[C@@H]1Oc2cc(C#CC3CCCC3)ccc2S(=O)(=O)N([C@@H](C)CO)C[C@H]1C,-25,82,-63,/,/,/,/
CCCNC(=O)N1CC2(C1)[C@H](c1ccccc1)[C@@H](CO)N2C(=O)C1CCC1,-5,/,-9,/,/,/,/
